# PLAP activator: activators of human placental alkaline phosphatase; purified PLAP enzyme, luminescent substrate read-out; hits give high values; activation fold at 20 µM; 1.2% of 96,000 active; AID 696; in the data active = activation fold above about 2
# Target sequence (P05187 whole entry, looked up): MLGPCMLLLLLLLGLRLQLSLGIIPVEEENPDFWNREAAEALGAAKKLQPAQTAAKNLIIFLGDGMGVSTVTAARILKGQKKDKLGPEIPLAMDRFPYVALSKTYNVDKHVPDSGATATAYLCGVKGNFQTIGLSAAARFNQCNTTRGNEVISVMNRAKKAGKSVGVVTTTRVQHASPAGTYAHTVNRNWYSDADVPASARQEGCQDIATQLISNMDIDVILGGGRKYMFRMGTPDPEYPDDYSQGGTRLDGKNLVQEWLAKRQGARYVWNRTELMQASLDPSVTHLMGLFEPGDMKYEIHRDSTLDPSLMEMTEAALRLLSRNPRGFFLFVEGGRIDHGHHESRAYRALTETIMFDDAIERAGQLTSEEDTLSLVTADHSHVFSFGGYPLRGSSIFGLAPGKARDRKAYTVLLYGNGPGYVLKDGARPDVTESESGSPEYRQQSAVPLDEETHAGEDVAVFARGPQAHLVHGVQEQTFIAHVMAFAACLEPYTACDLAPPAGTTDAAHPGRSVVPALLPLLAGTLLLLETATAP
# CYP2C19 inhib: blocks human cytochrome P450 2C19; CYP2C19 Supersomes, luciferin-H EGE luminescence, 30 min; inhibition, % at 5 µM; AID 778; P33261; 21% of 96,000 active;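 active = CYP2C19 inhibition above a set limit at 5 µM in the primary screen, cut at about 50% in these data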
# CYP2C9 inhib: inhibitors of human CYP2C9 | P11712 | CYP2C9 Supersomes, luciferin-H conversion, luminescence | inhibition, % at 5 µM | 20% of 96,000 active;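 active = blocking of liver enzyme CYP2C9 beyond about 50% at 5 µM, limit read from the data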
# CYP2C9 activ: activators of human CYP2C9 | 1.4% of 96,000 active | recombinant CYP2C9, luciferin-H conversion, luminescence; hits give high values; factor 1 = untreated enzyme, 0 = blocked | activation factor at 5 µM | AID 1024;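 active = activation factor of 2 or more for CYP2C9 at a 5 µM dose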
# CYP2C19 activ: increases human CYP2C19 enzyme activity | P33261 | recombinant CYP2C19, luciferin-H EGE luminescence; hits give high values; 0 = fully inhibited enzyme, 1 = untreated enzyme | activation factor at 5 µM | 96,000 tested, under 10 active;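 active = activation factor of at least 2 at 5 µM in the primary screen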
# Numbers stand for hits; i = inactive. Only some compounds are listed: those with a hit (about 31% of all), similar ones and a draw of the others.
SMILES,PLAP activator,CYP2C19 inhib,CYP2C9 inhib,CYP2C9 activ,CYP2C19 activ
O=C(c1ccc2nc3ccccc3c(=O)n2c1)N1CCN(Cc2ccc3c(c2)OCO3)CC1,i,i,53,i,i
CCCC(C)C(=O)Nc1ccc2c(c1)OCCO2 (stereo not given),i,i,i,i,i
CC(C)(C)C(=O)CC1(O)C(=O)N(Cc2ccc(Cl)cc2)c2ccccc21 (stereo not given),i,i,i,i,i
Cc1onc(-c2ccccc2Cl)c1C(=O)Nc1cccc2nsnc12,i,i,i,i,i
Cc1ccc(C)c(N2CCN(C(=O)C(Cc3ccccc3)n3cccc3)CC2)c1 (stereo not given),i,96.6,i,i,i
Cc1noc(C)c1C(=O)N1CCN(Cc2ccc3c(c2)OCO3)CC1,i,i,i,i,i
CCCc1cc(=O)[nH]c(SCC(=O)N(CC)C2CCS(=O)(=O)C2)n1 (stereo not given),i,i,i,i,i
C=CCNC(=O)c1onc(CSc2cccc(OC)c2)c1C(=O)O,i,i,67,i,i
CCCCNCC(=O)Nc1ccc(NC(=O)CNCCCC)cc1,i,i,i,i,i
COc1ccc(NC(=O)CCc2ccccc2)cc1NC(=O)c1ccco1,i,61.7,66.4,i,i
Cc1ccc(N(C(=O)c2ccc3c(c2)OCO3)C2C=CS(=O)(=O)C2)cc1 (stereo not given),i,i,i,i,i
COc1cc(CNn2nnnc2N)ccc1OCc1c(Cl)cccc1Cl,i,62,i,i,i
O=C(O)CCCC(=O)N(Cc1ccccc1)Cc1ccccc1,i,i,i,i,i
COc1cccc(C(=O)N(Cc2ccc3c(c2)OCO3)Cc2nc3ccccc3c(=O)[nH]2)c1,i,74.3,81.4,i,i
CCOC(=O)c1ccc(-c2ccc(CO)o2)cc1,i,i,i,i,i
Brc1ccc(OCc2nc(-c3ccccn3)n[nH]2)cc1,2.2,71.3,62.5,i,i
COC(=O)c1cc(=O)n(CCc2ccccc2F)c(=Nc2ccc(F)c(Cl)c2)s1,i,i,i,i,i
Cc1c(C(=O)NCC2CCCO2)sc2nc(-c3ccc(F)cc3)cn12 (stereo not given),i,i,55.1,i,i
c1ccc2c(-c3nc(-c4ccncc4)no3)cccc2c1,i,88.9,i,i,i
Cc1ccc(C)c(N2CCN(C(=O)c3ccc(CS(=O)(=O)c4ccccc4C)o3)CC2)c1,i,i,69,i,i
Cc1cc(NC(=O)Cc2ccccc2)nc2c1c(=O)oc1ccccc12,i,i,i,i,i
Cc1ccc(NC(=S)N/C(=N/S(=O)(=O)c2ccccc2)c2ccccc2)cc1,i,i,82,i,i
CCOC(=O)N1CCC(N2CC34C=CC(O3)C(C(=O)Nc3ccc(C(C)C)cc3)C4C2=O)CC1 (stereo not given),i,i,75.5,i,i
CCCS(=O)(=O)c1c(S(=O)(=O)CCC)c2cnccn2c1C(=O)c1ccc(Cl)cc1,i,i,i,i,i
COc1cc(C2C(C#N)=C(N)N(Nc3ccccc3)C3=C2C(=O)CC(C)(C)C3)ccc1OCc1ccccc1 (stereo not given),i,i,79.1,i,i
SMILES,PLAP activator,CYP2C19 inhib,CYP2C9 inhib,CYP2C9 activ,CYP2C19 activ
Cc1nn(-c2nc3ccccc3s2)c(N)c1-c1ccccc1,i,i,i,i,i
COc1ccc(C2CC(C(F)(F)F)n3nc(C(=O)O)c(Br)c3N2)cc1 (stereo not given),i,i,i,i,i
CCOc1cccc(SCc2noc(C(=O)NCCOC)c2C(=O)O)c1,i,i,i,i,i
Cc1ccc(S(=O)(=O)/N=C(/NC(=S)Nc2ccccc2)c2ccccc2)cc1,i,i,i,i,i
COCCN(C(=O)CNC(=O)c1cccs1)C(C(=O)NC1CCCCC1)c1ccco1 (stereo not given),i,i,i,i,i
O=C(CCC1CCCCC1)Nc1ccccc1O,i,93.2,63.7,i,i
Cc1ccc(C(=O)NCCc2csc(-c3cccnc3)n2)cc1,i,i,63,i,i
CCN(CC)C(=O)C(=O)c1cccn1-c1cccc(-n2cccc2C(=O)C(=O)N(CC)CC)c1C#N,i,i,i,i,i
N#Cc1ccccc1OCC(=O)OCC(=O)c1ccc2c(c1)NC(=O)CO2,i,67,59,i,i
CC(C)CC(=O)Nc1ccc(C(=O)COc2ccc(-c3nnco3)cc2)cc1,i,71.8,92.8,i,i
Cc1ccc2oc3nc(C)c(C(=O)O)cc3c(=O)c2c1,i,60,i,i,i
OCCNc1ncnc2c1c(-c1ccccc1)c(-c1ccccc1)n2Cc1ccco1,2,i,56,i,i
O=C(NC1CCCCC1)C(c1ccccc1)N1CCC2(CC1)OCCO2 (stereo not given),i,i,i,i,i
N#Cc1ccsc1NC(=O)CSc1nnc(-c2ccccc2)o1,i,i,84.9,i,i
